The source of these data is PubChem BioAssay (NCI).

The panel holds about 79,000 compounds, 15% with a hit somewhere; the sample as a whole holds those more often. A number with no mark means an inactive call. Calls of active or inactive are those of the source. No stated cut-off is given here; in the data, active means growth inhibition above about 70%; inactive means the rest.

Test [1] in a line: NCI Yeast Anticancer Drug Screen. Data for the rad50 strain (AID 155).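 Further: 0% = growth of vehicle-only cultures of the same strain.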 The following applies: S. cerevisiae rad50 strain growth inhibition, hits give high values. The essentials: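 Compounds were tested on a yeast strain with an engineered DNA damage repair alteration; the reported value is growth inhibition normalised to vehicle treatment.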
Test [2] can be described thus: NCI Yeast Anticancer Drug Screen. Data for the mec2-1 strain (AID 157). Particulars: S. cerevisiae mec2-1 strain, hits give high values. The essentials:
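Test agents were screened against the mec2-1 yeast strain, with defined DNA repair or cell cycle alteration. Growth was scored as inhibition against vehicle-only controls.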

Test [3] in a line: NCI Yeast Anticancer Drug Screen. Data for the sgs1 mgt1 strain (AID 161).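 Further: 0% = growth of cultures given vehicle only.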 The following applies: S. cerevisiae sgs1 mgt1 strain, hits give high values. The essentials:
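Read-out: growth inhibition vs vehicle controls. Cells: mutant yeast strain deficient in DNA damage repair.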

A short description of test [4]: NCI Yeast Anticancer Drug Screen. Data for the cln2 rad14 strain (AID 165).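 Further: 0% = growth equal to vehicle treated cultures.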 Particulars: S. cerevisiae cln2 rad14 strain, hits give high values. The essentials:
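Growth of compound-exposed yeast (cln2 rad14 genotype) measured and expressed as inhibition relative to vehicle.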

The nature of test [5]: NCI Yeast Anticancer Drug Screen. Data for the bub3 strain (AID 167). Particulars: S. cerevisiae bub3 mutant strain, hits give high values. The essentials: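 Growth of a checkpoint-deficient yeast mutant is measured after compound exposure. Values represent inhibition relative to vehicle.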
A short description of test [6]: NCI Yeast Anticancer Drug Screen. Data for the mlh1 rad18 strain (AID 175). The following applies: S. cerevisiae mlh1 rad18 strain growth inhibition, hits give high values. The essentials: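 In this whole-cell yeast screen, a strain with altered DNA damage repair is challenged with compound, and its growth is measured against matched vehicle-treated controls.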
Setting [7] is: at 5.0 µM (retest, dose inferred, filed as 0.5).
The mark [8] stands for this setting: at 50.0 µM (retest, dose inferred, filed as 5.0).

Consider `CCCCCCCCCCN1Cc2ccccc2C1`, for which the growth inhibition is 77% (active) in test [1] (setting [7]); 99% (active) in test [1] (setting [8]); 99% (active) in test [1] (at 50.0 µM); 68% in test [2] (setting [7]); 99% (active) in test [2] (setting [8]); 97.9% (active) in test [2] (at 50.0 µM). For the same molecule, the growth inhibition is 87% (active) in test [3] (setting [7]); 99% (active) in test [3] (setting [8]); 99% (active) in test [3] (at 50.0 µM); 68% in test [4] (setting [7]); 99% (active) in test [4] (setting [8]); 97.5% (active) in test [4] (at 50.0 µM). Further, the growth inhibition in test [5] (setting [7]) was 85% (active); in test [5] (setting [8]), 99% (active); in test [5] (at 50.0 µM), 98% (active); in test [6] (setting [7]) it was 68%; in test [6] (setting [8]) it was 99% (active); in test [6] (at 50.0 µM) it was 99.3% (active).

In the case of `CCC(C)(C)c1ccc(OCCO)c([N+](=O)[O-])c1`, the growth inhibition is 10% in test [1] (setting [7]); 70% (active) in test [1] (setting [8]); 77.3% (active) in test [1] (at 50.0 µM); 8% in test [2] (setting [7]); 71% (active) in test [2] (setting [8]); 0.1% in test [2] (at 50.0 µM). Moreover, the growth inhibition in test [3] (setting [7]) was 15%; in test [3] (setting [8]), 92% (active); in test [3] (at 50.0 µM), 74% (active); in test [4] (setting [7]), 13%; in test [4] (setting [8]) it was 64%; in test [4] (at 50.0 µM), 25.9%. Moreover, the growth inhibition in test [5] (setting [7]) is 19%; in test [5] (setting [8]), 88% (active); in test [5] (at 50.0 µM) it was 72.4% (active); in test [6] (setting [7]), 29%; in test [6] (setting [8]), 90% (active); in test [6] (at 50.0 µM) it was 56.9%.

Regarding `O=c1c2ccccc2[nH]c2c1[nH]c1ccccc12`, the growth inhibition is 10% in test [1] (setting [7]); 23% in test [1] (setting [8]); 37% in test [1] (at 50.0 µM); 11% in test [2] (setting [7]); 25% in test [2] (setting [8]); -11.7% in test [2] (at 50.0 µM). For the same molecule, the growth inhibition in test [3] (setting [7]) is 5%; in test [3] (setting [8]), 24%; in test [3] (at 50.0 µM) it was -1.65%; in test [4] (setting [7]), 7%; in test [4] (setting [8]), 11%; in test [4] (at 50.0 µM), 83.4% (active). The growth inhibition is 7% in test [5] (setting [7]); 22% in test [5] (setting [8]); -20.6% in test [5] (at 50.0 µM); 12% in test [6] (setting [7]); 28% in test [6] (setting [8]); 19.9% in test [6] (at 50.0 µM).

Consider `COc1cc([C@@H]2c3cc4c(cc3[C@@H](OC3OC5CO[C@@H](c6cccs6)OC5C(O)C3O)[C@H]3COC(=O)[C@H]23)OCO4)cc(OC)c1O` (stereo not given in full), for which the growth inhibition in test [1] (setting [7]) was 74% (active); in test [1] (setting [8]), 96% (active); in test [1] (at 50.0 µM), 86.6% (active); in test [2] (setting [7]), 5%; in test [2] (setting [8]), 92% (active); in test [2] (at 50.0 µM), 74.8% (active). Further, the growth inhibition in test [3] (setting [7]) was 6%; in test [3] (setting [8]), 77% (active); in test [3] (at 50.0 µM), 63.7%; in test [4] (setting [7]), -3%; in test [4] (setting [8]) it was 79% (active); in test [4] (at 50.0 µM), 47.6%. For the same molecule, the growth inhibition in test [5] (setting [7]) was -2%; in test [5] (setting [8]), 74% (active); in test [5] (at 50.0 µM), 49.8%; in test [6] (setting [7]), 5%; in test [6] (setting [8]), 86% (active); in test [6] (at 50.0 µM), 64.7%.

Consider `Sc1ccccc1C1N(Cc2ccc(Cl)cc2)CCCN1Cc1ccc(Cl)cc1`, for which the growth inhibition in test [1] (setting [7]) was 98% (active); in test [1] (setting [8]), 42%; in test [1] (at 50.0 µM), 79.2% (active); in test [2] (setting [7]), 100% (active); in test [2] (setting [8]), 69%; in test [2] (at 50.0 µM), 55.6%. In addition, the growth inhibition is 99% (active) in test [3] (setting [7]); 84% (active) in test [3] (setting [8]); 86.8% (active) in test [3] (at 50.0 µM); 99% (active) in test [4] (setting [7]); 39% in test [4] (setting [8]); 64% in test [4] (at 50.0 µM). The growth inhibition was 99% (active) in test [5] (setting [7]); 63% in test [5] (setting [8]); 81.8% (active) in test [5] (at 50.0 µM); 99% (active) in test [6] (setting [7]); 73% (active) in test [6] (setting [8]); 79.6% (active) in test [6] (at 50.0 µM).

Turning to `Oc1c(Cl)cc(C(c2cc(Cl)c(O)c(Cl)c2)C(Cl)(Cl)Cl)cc1Cl`, the growth inhibition in test [1] (setting [7]) is 94% (active); in test [1] (setting [8]), 98% (active); in test [1] (at 50.0 µM) it was 98.8% (active); in test [2] (setting [7]), 95% (active); in test [2] (setting [8]), 99% (active); in test [2] (at 50.0 µM), 99.1% (active). The growth inhibition in test [3] (setting [7]) was 81% (active); in test [3] (setting [8]) it was 99% (active); in test [3] (at 50.0 µM), 99.3% (active); in test [4] (setting [7]), 99% (active); in test [4] (setting [8]), 98% (active); in test [4] (at 50.0 µM), 98.5% (active). The growth inhibition in test [5] (setting [7]) was 96% (active); in test [5] (setting [8]), 99% (active); in test [5] (at 50.0 µM), 98.8% (active); in test [6] (setting [7]) it was 92% (active); in test [6] (setting [8]), 98% (active); in test [6] (at 50.0 µM), 98.6% (active).

For the molecule `Cc1cc(O)c(C=NC(=S)C(N)=S)c(=O)o1`, the growth inhibition in test [1] (setting [7]) is 29%; in test [1] (setting [8]), 43%; in test [1] (at 50.0 µM), -27.7%; in test [2] (setting [7]), 13%; in test [2] (setting [8]) it was 42%; in test [2] (at 50.0 µM), -19.6%. Besides, the growth inhibition was 22% in test [3] (setting [7]); 46% in test [3] (setting [8]); 8.7% in test [3] (at 50.0 µM); 14% in test [4] (setting [7]); 22% in test [4] (setting [8]); -4.4% in test [4] (at 50.0 µM). Moreover, the growth inhibition in test [5] (setting [7]) was 21%; in test [5] (setting [8]), 49%; in test [5] (at 50.0 µM), -26.5%; in test [6] (setting [7]), 17%; in test [6] (setting [8]), 42%; in test [6] (at 50.0 µM) it was -38%.

On to `CC/C(C)=C1\CCC(CN2CCOCC2)C1=O` (stereo not given), for which the growth inhibition in test [1] (setting [7]) was 24%; in test [1] (setting [8]), 61%; in test [1] (at 50.0 µM), 79% (active); in test [2] (setting [7]), 20%; in test [2] (setting [8]) it was 77% (active); in test [2] (at 50.0 µM) it was 72% (active). The growth inhibition in test [3] (setting [7]) is 24%; in test [3] (setting [8]), 70% (active); in test [3] (at 50.0 µM), 66.3%; in test [4] (setting [7]), 31%; in test [4] (setting [8]), 45%; in test [4] (at 50.0 µM) it was 48.8%. The growth inhibition in test [5] (setting [7]) was 31%; in test [5] (setting [8]), 94% (active); in test [5] (at 50.0 µM), 62.9%; in test [6] (setting [7]) it was 14%; in test [6] (setting [8]) it was 90% (active); in test [6] (at 50.0 µM), 79.2% (active).

Consider `Cc1nn(-c2ccc(Cl)cc2)c2nc(N)nc(N)c12`, for which the growth inhibition is 3% in test [1] (setting [7]); 0% in test [1] (setting [8]); 30.2% in test [1] (at 50.0 µM); -3% in test [2] (setting [7]); 11% in test [2] (setting [8]); 30.6% in test [2] (at 50.0 µM). The growth inhibition in test [3] (setting [7]) was 2%; in test [3] (setting [8]), -2%; in test [3] (at 50.0 µM), 34.4%; in test [4] (setting [7]) it was -5%; in test [4] (setting [8]), -6%; in test [4] (at 50.0 µM) it was 62.6%. Further, the growth inhibition in test [5] (setting [7]) was -1%; in test [5] (setting [8]), 0%; in test [5] (at 50.0 µM) it was 21.2%; in test [6] (setting [7]), 0%; in test [6] (setting [8]), 9%; in test [6] (at 50.0 µM), 45.4%.

With `O=C1c2ccccc2-c2cc([N+](=O)[O-])c([N+](=O)[O-])cc21`, the growth inhibition in test [1] (setting [7]) was 16%; in test [1] (setting [8]), 99% (active); in test [1] (at 50.0 µM), 93.2% (active); in test [2] (setting [7]) it was 19%; in test [2] (setting [8]), 45%; in test [2] (at 50.0 µM), 98.6% (active). The growth inhibition in test [3] (setting [7]) is 21%; in test [3] (setting [8]) it was 99% (active); in test [3] (at 50.0 µM) it was 96% (active); in test [4] (setting [7]), -15%; in test [4] (setting [8]), 90% (active); in test [4] (at 50.0 µM), 90% (active). The growth inhibition in test [5] (setting [7]) is 7%; in test [5] (setting [8]), 99% (active); in test [5] (at 50.0 µM) it was 98.7% (active); in test [6] (setting [7]) it was 5%; in test [6] (setting [8]) it was 98% (active); in test [6] (at 50.0 µM), 98.3% (active).
